# Gli-Sufu block = blocks Gli-Sufu signaling in a luciferase reporter; Sufu-KO-LIGHT fibroblasts, Gli luciferase reporter luminescence; inhibition, % at 5 µM; actives 0.74% (n = 340,000); AID 588413;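 active = inhibition above about 55%, limit read from the data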;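 note: 0% = DMSO-treated cells and 100% = wells with medium but no cells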
# SRC2 inh = human SRC2 (NCOA2) inhibition. actives 0.17% (n = 370,000). HEK293 GAL4-SRC2 luciferase reporter, luminescence. Q15596. inhibition, % at 9 µM;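 active = inhibition above the mean inhibition of all tested compounds plus 3 SD, set per campaign, cut at about 52% in these data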;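 note: 0% = DMSO treated cells and 100% = cells given Gossypol at 36 µM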
# NCOA3 inh = inhibitors of human steroid receptor coactivator 3 (SRC3); Q9Y6Q9; HEK293 GAL4-SRC3 luciferase reporter, luminescence; inhibition, % at 3.6 µM; actives 0.17% (n = 360,000);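 active = inhibition above a per-campaign cutoff, the mean of all compounds plus 3 SD, cut at about 60% in these data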;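 note: 0% = DMSO-treated cells and 100% = gossypol-treated cells at 36 µM; higher means less SRC3-driven luciferase light from the GAL4 reporter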
# LRH-1 inv ag = suppresses constitutive activity of human LRH-1 | O00482 | HEK293T StAR-luciferase reporter, LRH-1 transfected, 24 h | inhibition, % at 3.6 µM | actives 0.13% (n = 360,000) | AID 602396;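 active = inhibition above the mean inhibition of all tested compounds plus 3 SD, cut at about 73% in these data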;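 note: 0% = DMSO wells and 100% = reporter-only cells lacking LRH-1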
# NCOA1 inh = inhibitors of human steroid receptor coactivator 1 (SRC1); Q15788; HEK293 GAL4-SRC1 luciferase reporter, luminescence; inhibition, % at 3.6 µM; actives 0.12% (n = 360,000);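 active = inhibition above the campaign mean plus 3 SD, with each screening campaign given its own cutoff, cut at about 60% in these data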;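 note: 0% = DMSO treated cells and 100% = gossypol at 36 µM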
# COUP-TFII inh = blocks human COUP-TFII nuclear receptor | HEK293T NGFI-A luciferase reporter, luminescence | inhibition, % at 8.6 µM | actives 0.7% (n = 370,000);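 active = inhibition above a per-plate cutoff, mean inhibition of test wells between control levels plus 3 SD, cut at about 38% in these data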;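 note: cells cotransfected with COUP-TFII expression vector driving the NGFI-A reporter; 0% = median of COUP-TF2 test wells and 100% = reporter-only cells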
# Active calls of the source: *; x = no result shown; ! = not confirmed by another sample. Rows were chosen to be rich in hits. Some 1.3% of all compounds tested hit in one or more screens of this group.
SMILES,Gli-Sufu block,SRC2 inh,NCOA3 inh,LRH-1 inv ag,NCOA1 inh,COUP-TFII inh
CN(C)S(=O)(=O)c1cccc(NC(=O)COC(=O)CCSc2ccc(Cl)cc2)c1,3,1,20,-16,4,4
O=C(N[C@H]1C/C=C\C[C@H](CC(=O)N(CCO)Cc2ccccc2)C(=O)N[C@@H](c2ccccc2)COC1=O)OCC1c2ccccc2-c2ccccc21,66*,x,3,8,1,x
C/C(=N\NC(=O)c1cccc(Br)c1)c1ccccn1,89*,-34,-29,-78,-30,-1
COc1cccc(CNCCN2CCOCC2)c1OC,-4,-27,3,12,-37,-2
C=C1C(=O)OC2CC1C(O)CC(C)=CCCC(C)=CC(O)CC2C (stereo unspecified),20,52,59,-3,30,47*
COc1ccc(-c2c(-c3cc(OC)c(OC)c(OC)c3)noc2C)cn1,30,x,-8,-3,-4,x
CC(=C/c1ccccc1)/C=N/n1c(-c2ccncc2)n[nH]c1=S,-7,36,58,11,63*,27
O=[N+]([O-])c1cc(O)c2ncccc2c1,67*,-42,x,x,x,17
CCN1/C(=C/C=C/c2sc3ccccc3[n+]2CC)Sc2ccccc21,91*,x,48,55,18,x
CCC(C(=O)Nc1ccccc1N1CCCC1)c1ccccc1F (stereo unspecified),x,10,x,x,x,17
NC(=O)c1cccc(-c2cnc(N)c(C(=O)c3cccnc3)n2)c1,-10,x,63*,63,75*,x
Nc1ccccc1-c1nc2ccccc2[nH]c1=O,-5,-34,-46,-76,-67,-38
O=C(Nc1nc(-c2ccccn2)cs1)c1ccc(Cl)s1,76*,-20,4,15,0,2
CC1CC(C)CN(S(=O)(=O)c2ccc(C(=O)NCCCn3ccnc3)cc2)C1 (stereo unspecified),0,x,62*,84*,34,x
O=S(=O)(CC1NCc2ccccc21)NCc1ccc(F)cc1 (stereo unspecified),x,-5,x,x,x,-4
CCN1CCCCC(NC(=O)c2cc(OC)c(OC)c(OC)c2)C1=O (stereo unspecified),x,-12,x,x,x,-11
O=C(Nc1ccc(OC(F)(F)F)cc1)Nc1cccc([N+](=O)[O-])c1,40,-5,62*,29,-2,-6
Cc1ccc(OCC(=O)Nc2cccc(S(=O)(=O)N3CCCC3)c2)cc1C,x,-46,-6,-5,-3,-11
Cc1nc(N2CCN(C(=O)c3ccco3)CC2)c2c3c(sc2n1)CC(C)CC3 (stereo unspecified),79*,-3,9,-10,-26,0
Cc1cc(C)cc(-n2ncc3c2CCCC3NC(=O)C2(C(N)=O)CC2)c1 (stereo unspecified),8,24,7,-5,4,12
O=C(N/N=C/c1ccc(O)cc1O)c1ccc(CN2C(=O)c3cccc4cccc2c34)cc1,21,37,68*,65,45,-17
C(=N\NC1=Nc2cccc3cccc1c23)/c1ccccn1,70*,6,-2,-72,-90,-22
CCOC(=O)[C@@]12CCCC=C1N(CCc1ccc(Cl)cc1)C(=O)[C@H]2CC(=O)NCC1CCCCC1,x,8,x,x,x,-5
CC(=O)N(Cc1ccc(F)cc1)C1=C(NCCc2ccccc2)C(=O)c2ccccc2C1=O,75*,44,17,28,2,55*
CCCCCc1ccc(OCCCC[n+]2ccccc2)c(CCCCC)c1,83*,x,45,42,-2,x
SMILES,Gli-Sufu block,SRC2 inh,NCOA3 inh,LRH-1 inv ag,NCOA1 inh,COUP-TFII inh
COc1cccc(N2CCN(c3c(C#N)c(C(F)(F)F)nn3C)CC2)c1,0,35,31,-7,36,51*
CN(C)c1ccc(/C=C/c2cccc[n+]2[O-])cc1,-35,-63,-89,-110,-77,-12
Cc1[nH]c(=O)c(C(=O)/C=C/c2ccccc2F)c2c1CCCC2,3,61*,87*,65,62*,27
C#CC(=O)N(c1ccc(OC)cc1OC)C(C(=O)NC1CCCC1)c1cccs1 (stereo unspecified),57*,16,28,36,3,-15
COc1ccc(C)cc1Nc1n[n+](-c2ccccc2)c(-c2ccc(N(C)C)cc2)s1,61*,12,-16,-5,-30,2
Cc1ccccc1CN1CC2=C(CCN(Cc3ccccc3)C2=O)N2CCN=C12,x,2,62*,85*,49,37
C=CCN(CC#CC(=C)C)Cc1ccc(OC)cc1OC,x,16,x,x,x,-11
CCOc1c(Br)cc(CNc2ccc3c(c2)OCCO3)cc1OC,-9,40,56,55,35,-6
O=C1C(=C(I)I)c2ccccc2-c2ccccc21,18,86*,-33,44,-77,28
Cc1ccc(C2CCC3(CCC(=O)N3CCO)CC2)cc1 (stereo unspecified),x,-26,x,x,x,-11
C[n+]1c2cc(N)ccc2cc2ccc(N)cc21,20,-229,-71,74*!,-111,-35
CC(COc1cccc(C#N)c1)CN1CCC(C(O)(c2ccccc2)c2ccccc2)CC1 (stereo unspecified),x,25,x,x,x,0
CC1=[N+](C)c2c(ccc3cccnc23)C1(C)C,87*,14,34,59,18,77*
COc1ccc(Cl)c(Cn2c(NCc3ccco3)nc3c2c(=O)n(C)c(=O)n3C)c1,70*,-23,-1,-8,1,-3
Cc1noc(C)c1COC(=O)c1ccc(F)c(S(=O)(=O)N2CCCCC2)c1,7,-27,3,-4,7,15
C=CCOC(=O)N[C@H](c1ccc(-c2ccccc2)cc1)[C@H](C)/C=C/CC(=O)OC,x,-69,x,x,x,15
COC(=O)C1CN(C2CCCC2)CCS(=O)(=O)N1Cc1cn(Cc2ccccc2)nn1 (stereo unspecified),x,4,x,x,x,2
O=C(OCc1cn(Cc2cccc(F)c2)nn1)N1CCCCC1,x,22,x,x,x,-3
COc1ccc(C(=O)CN2C(=O)c3ccccc3S2(=O)=O)cc1Br,20,21,-8,23,-4,10
O=C(N[C@H](Cc1ccccc1)C(=O)N1CCN(C(=O)N2CCOCC2)CC1)[C@H]1O[C@@H](n2ccc(=O)[nH]c2=O)[C@H](O)[C@@H]1O,x,-2,x,x,x,-15
Cc1ccc(C(=O)N2CCC[C@@H]2C(=O)N2CCC[C@H]2C(=O)NCc2ccccc2)cc1,x,19,x,x,x,3
COc1ccc2cc3cc(C(=O)NCCc4ccc(OC)c(OC)c4)oc3nc2c1,3,-2,29,3,37,54*
